Source: PubChem
WT yeast gro inh: growth inhibition of WT strain, primary screen, mitochondrial fusion inhibitor project, WT and mutant strains, chemical genetic | mitochondrial fusion phenotypic screen | inhibition, % at 10 µM | 190,000 tested, 2.1% active | AID 1362, 2008; in the data active means inhibition above about 58%; tested in S. cerevisiae
PERK inh: block of dimerizer-induced PERK translation repression, primary screen, PERK inhibitor project, CHO PERK-DD cells, SEAP luminescence, HTS | Eukaryotic translation initiation factor 2-alpha kinase 3 (Homo sapiens), Q9NZJ5 | CHO PERK-DD fusion, SEAP luminescence translation reporter | inhibition, % at 5.6 µM | 220,000 tested, 0.17% active | AID 1416, 2008;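 active means inhibition above the mean inhibition of all tested compounds plus 3 SD, set separately per screening campaign, cut at about 2.9% in these data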;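 further: PERK kinase domain activated by AP20187 dimerizer at 100 nM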
Arbovirus inh: antivirals against arbovirus infection, primary screen, cell-based, full library, 10K replicate subset; 200,000 tested, 0.37% active; arbovirus infection cell-based antiviral screen; inhibition, % at 10 µM; AID 1251, 2008; in the data active means inhibition above about 30%
ROMK primary: ROMK potassium channel modulators, primary screen, cell-based, thallium flux, MLSMR library. B-score at 10 µM. Tet-inducible ROMK, thallium flux fluorescence; actives lie on both sides. 130,000 tested, 2% active;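 active means signal ratio slope over the read window, or its plate-corrected B-score, at least 3 SD from the plate mean, either direction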;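 further: B-score of the F/F0 ratio slope over 7 to 12 s after thallium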
Target sequence (P48048 whole entry, looked up): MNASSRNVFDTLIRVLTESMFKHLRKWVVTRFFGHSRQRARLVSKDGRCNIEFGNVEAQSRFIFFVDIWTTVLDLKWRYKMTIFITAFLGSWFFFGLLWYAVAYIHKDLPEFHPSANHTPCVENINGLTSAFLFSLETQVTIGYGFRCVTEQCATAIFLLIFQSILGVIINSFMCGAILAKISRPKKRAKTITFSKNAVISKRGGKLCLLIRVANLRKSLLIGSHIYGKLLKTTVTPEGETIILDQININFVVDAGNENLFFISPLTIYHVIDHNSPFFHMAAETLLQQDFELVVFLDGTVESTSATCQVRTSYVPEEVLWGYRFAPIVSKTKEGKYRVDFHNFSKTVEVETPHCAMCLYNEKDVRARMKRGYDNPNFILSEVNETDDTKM
Hits are given with their value. In the library only some 3.3% were active in any assay of this set; here they are far more common.

Results for CC(C)=C1C2CCC1C1C(=O)N(NC(=O)COc3ccc(C(C)(C)C)cc3)C(=O)C21 (centres undefined) ?
WT yeast gro inh: inactive; PERK inh: inactive; Arbovirus inh: inactive; ROMK primary: inactive

Results for Cn1nc(C(F)(F)F)c2cc(NC(=O)OCc3ccc(F)cc3)sc21 ?
WT yeast gro inh: 79; PERK inh: inactive; Arbovirus inh: inactive

What do the screens show for `CSc1ccc(N/N=C(/C#N)S(=O)(=O)C(C)(C)C)cc1`?
WT yeast gro inh: inactive; PERK inh: inactive; Arbovirus inh: inactive; ROMK primary: -3.2

What do the screens show for `COc1ccc(S(=O)(=O)N2c3ccccc3OCC2C(C)(C)C)cc1` (centres undefined)?
WT yeast gro inh: 77; PERK inh: inactive; Arbovirus inh: inactive; ROMK primary: inactive

Results for Cc1ccc(C(=O)NC(=S)/C=C2\N(C)c3ccccc3C2(C)C)cc1 ?
WT yeast gro inh: 67; PERK inh: inactive; Arbovirus inh: inactive

How did Cc1nnsc1SCCNC(=O)c1ccc(F)cc1 do in these assays?
WT yeast gro inh: inactive; PERK inh: inactive; Arbovirus inh: inactive

How did COc1cc(OC)c(C(=O)NCCCn2ccnc2)cc1OC do in these assays?
WT yeast gro inh: inactive; PERK inh: inactive; Arbovirus inh: inactive; ROMK primary: inactive

What do the screens show for `CCOC(=O)C1CCCN(C(=O)CCn2nc(-c3ccccc3)ccc2=O)C1` (centres undefined)?
WT yeast gro inh: inactive; PERK inh: inactive; Arbovirus inh: inactive; ROMK primary: inactive

How did O=C1S/C(=C\c2ccc(O)c([N+](=O)[O-])c2)C(=O)N1c1ccccc1Cl do in these assays?
WT yeast gro inh: 80; PERK inh: inactive; Arbovirus inh: inactive; ROMK primary: -3.6

What do the screens show for `CCOc1ccc(S(=O)(=O)N2CCN(c3ccccc3)CC2)c2cccnc12`?
WT yeast gro inh: inactive; PERK inh: inactive; Arbovirus inh: inactive; ROMK primary: inactive

How did Cc1occc1-c1nnc(SCC(=O)N2c3ccccc3CCc3ccccc32)n1C do in these assays?
WT yeast gro inh: inactive; PERK inh: inactive; Arbovirus inh: inactive; ROMK primary: inactive

What do the screens show for `Cc1ccc(-c2nnc(-c3ccccc3)c(-c3ccccc3)n2)cc1`?
WT yeast gro inh: 76; PERK inh: inactive; Arbovirus inh: inactive

What do the screens show for `CCOc1ccccc1OCCCOc1ccc(C)cc1Br`?
WT yeast gro inh: 58; PERK inh: inactive; Arbovirus inh: inactive; ROMK primary: inactive

How did Cc1ccc(CNC(=O)c2cnc(-c3ccccn3)nc2C(F)(F)F)cc1 do in these assays?
WT yeast gro inh: inactive; PERK inh: inactive; Arbovirus inh: inactive; ROMK primary: inactive

What do the screens show for `S=C(NCc1ccc(Cl)cc1Cl)NC1CCCCC1`?
WT yeast gro inh: 83.4; PERK inh: inactive; Arbovirus inh: inactive; ROMK primary: inactive

What do the screens show for `CCc1nnc(NS(=O)(=O)c2ccc(N/C=C\C(=O)c3ccc4ccccc4c3)cc2)s1`?
WT yeast gro inh: inactive; PERK inh: inactive; Arbovirus inh: 34; ROMK primary: inactive

What do the screens show for `CCOC(=O)c1c(C)noc1-c1ccc(Br)o1`?
PERK inh: 4.6

How did Cc1ccc(Oc2cc([N+](=O)[O-])cc3c2C(=O)Nc2ccccc2O3)cc1 do in these assays?
WT yeast gro inh: 64; PERK inh: inactive; Arbovirus inh: inactive; ROMK primary: inactive

How did Cc1nc(N2CCC(C)CC2)c2oc3ccccc3c2n1 do in these assays?
WT yeast gro inh: inactive; PERK inh: inactive; Arbovirus inh: inactive; ROMK primary: inactive

Results for O=C(O)c1csc(N/N=C/c2ccc(Br)cc2)n1 ?
WT yeast gro inh: inactive; PERK inh: inactive; Arbovirus inh: 46; ROMK primary: inactive

Results for CCN(CC)CCNc1ncnc2c1[nH]c1ccc(OC)cc12 ?
WT yeast gro inh: inactive; PERK inh: inactive; Arbovirus inh: inactive; ROMK primary: inactive

Results for COC(=O)c1ccc(CN2CCN(CCc3ccccc3)C(CCO)C2)cc1 (centres undefined) ?
WT yeast gro inh: inactive; PERK inh: inactive; Arbovirus inh: inactive; ROMK primary: inactive

Results for O=C(Nc1nc(-c2cccs2)c(-c2ccccc2)s1)c1ccco1 ?
WT yeast gro inh: inactive; PERK inh: inactive; Arbovirus inh: inactive; ROMK primary: inactive

Results for COc1cc(OC)c(C(=O)OCC(=O)N(Cc2ccccc2)C(C)(C)C)cc1OC ?
WT yeast gro inh: inactive; PERK inh: inactive; Arbovirus inh: inactive; ROMK primary: inactive

How did Cc1nn(CC(=O)OCCOc2ccc(Br)cc2)c(C)c1[N+](=O)[O-] do in these assays?
WT yeast gro inh: inactive; PERK inh: inactive; Arbovirus inh: 61; ROMK primary: inactive

How did CNc1nc(-c2ccccc2)nc(-c2ccc(OC)cc2)c1C#N do in these assays?
WT yeast gro inh: inactive; PERK inh: inactive; Arbovirus inh: inactive; ROMK primary: inactive

Results for CC(N)(C(=O)O)c1cccc(OCc2cccc(Cl)c2)c1 (centres undefined) ?
PERK inh: inactive

Results for CSC(=Nc1ccccc1)Nc1ccccc1 ?
PERK inh: 2.9; ROMK primary: inactive

Results for CN1C(=O)CC(N2CCN(CCN=CC3=C(O)CC(C)(C)CC3=O)CC2)C1=O (centres undefined) ?
WT yeast gro inh: inactive; PERK inh: inactive; Arbovirus inh: inactive; ROMK primary: inactive

Results for COc1cccc(-c2nc(-c3ccc(NC(=O)c4cccs4)cc3)no2)c1 ?
WT yeast gro inh: 58; PERK inh: inactive; Arbovirus inh: inactive

What do the screens show for `Cc1cccc(/C=N/n2c(-c3ccco3)n[nH]c2=S)c1`?
PERK inh: 3.5; ROMK primary: inactive

How did COc1cccc(/C=N/n2nnnc2N)c1O do in these assays?
PERK inh: inactive

What do the screens show for `COc1cc(C2N=C(c3ccccc3)NO2)cc(Br)c1O` (centres undefined)?
WT yeast gro inh: inactive; PERK inh: inactive; Arbovirus inh: 35; ROMK primary: inactive

How did Cc1ccc(CNC(=O)COC(=O)Cn2nc(C)c([N+](=O)[O-])c2C)cc1 do in these assays?
WT yeast gro inh: inactive; PERK inh: inactive; Arbovirus inh: inactive; ROMK primary: inactive

What do the screens show for `CCCc1cc(-c2nc(-c3ccc(Br)cc3)cs2)ccn1`?
WT yeast gro inh: 69; PERK inh: inactive; Arbovirus inh: inactive; ROMK primary: inactive

What do the screens show for `Cc1ccc(Nc2nc(-c3c(C)nc4ccccn34)cs2)cc1`?
WT yeast gro inh: 71; PERK inh: inactive; Arbovirus inh: inactive; ROMK primary: inactive

Results for c1cnc2ccc(C(c3nnnn3C3CCCC3)N3CCN4CCCC4C3)cc2c1 (centres undefined) ?
WT yeast gro inh: inactive; PERK inh: inactive; Arbovirus inh: inactive

How did O=C(O)C1CCCCC1C(=O)Nc1ccc(F)cc1F (centres undefined) do in these assays?
WT yeast gro inh: 97; PERK inh: inactive; Arbovirus inh: inactive

What do the screens show for `O=C(C1CCCN(S(=O)(=O)c2ccccc2[N+](=O)[O-])C1)N1CCCC1` (centres undefined)?
WT yeast gro inh: inactive; PERK inh: inactive; Arbovirus inh: inactive

Results for Cc1cc(C)cc(NC(=O)CCn2cnc3cc(C)c(C)cc32)c1 ?
WT yeast gro inh: inactive; PERK inh: inactive; Arbovirus inh: inactive; ROMK primary: inactive

What do the screens show for `Cc1ccc(C(C(=O)NC(C)(C)C)N(Cc2cccs2)C(=O)c2ccc3c(c2)OCCO3)cc1` (centres undefined)?
WT yeast gro inh: 72; PERK inh: inactive; Arbovirus inh: inactive; ROMK primary: inactive
